{
  "source": "PubChem BioAssay AID686979",
  "about": "(National Center for Advancing Translational Sciences (NCATS), 2013)",
  "note": "Values joined by “and” are separate entries in the source; they are usually repeats but may differ in a detail not shown here. Identical values can stand only once. About 50,000 (12%) of roughly 420,000 compounds were called active. Inconclusive results (about 26%) are left out. Shown is part of a subset that was picked to be rich in actives. Unmarked numbers belong to inactive results. Calls come from the whole dose curve; as a rule, active = well fitted inhibition curve with a large enough effect; inconclusive = small, poorly fitted or top-dose-only effect; inactive = flat fitted curve, though single readings scatter. % is set by controls: 0 for no effect and ±100 for the full control effect; potency is the fitted concentration of half-maximal effect.",
  "data": [
    {"test": "qHTS for Inhibitors of human tyrosyl-DNA phosphodiesterase 1 (TDP1): qHTS in cells in presence of CPT; note: nearly all actives have a fitted effect of over 55% in size", "conditions": "chicken DT40 Tdp1-/-;hTDP1 cells + 20 nM CPT, ATP luminescence, 48 h; series mostly up to 46.2 µM; activity change, negative = growth inhibition: at the top concentration", "procedure,_shortened": "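Chicken DT40 Tdp1-/- cells stably complemented with human TDP1 were seeded at 400 cells/well in medium containing 20 nM camptothecin, exposed to pin-transferred compounds, and grown at 37 °C for at least 48 hr. Viability was read as ATP luminescence.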", "units": {"activity change, negative = growth inhibition": "%"}, "values": [
      {"compound": "COc1ccc(CCNC(=O)c2ccc3c(c2)sc2nc(-c4ccc(C)cc4)cn23)cc1OC", "Potency": "6.51 µM (active)"},
      {"compound": "CC(C)(C)C(=O)Cn1c(NCCO)nc2ccccc21", "activity change, negative = growth inhibition": -3.07},
      {"compound": "CN(C)S(=O)(=O)c1ccc(NC(=O)COC(=O)c2n[nH]c3ccccc23)cc1", "Potency": "14.6 µM (active)"},
      {"compound": "CCOC(=O)c1ccc(NC(=S)Nc2cc(C)cc(C)n2)cc1", "activity change, negative = growth inhibition": -1.9},
      {"compound": "O=C(N/N=C/c1ccc([N+](=O)[O-])cc1)C(=O)N1CCCC1", "activity change, negative = growth inhibition": -9.59},
      {"compound": "Cn1cc(S(=O)(=O)N2CCN(c3ccc(F)cc3)CC2)c(=O)n(C)c1=O", "activity change, negative = growth inhibition": 1.72},
      {"compound": "NS(=O)(=O)c1ccc(CCNC(=O)COC(=O)COc2cccc(C(F)(F)F)c2)cc1", "activity change, negative = growth inhibition": 4.49},
      {"compound": "CC(C)(C)c1ccc(CCC2OCC(CN3CCOCC3)O2)cc1", "note": "(configuration not stated)", "Potency": "20.6 µM (active)"},
      {"compound": "CCCC(O)(CCC)C(=O)NN(C(=O)CCl)c1cccc(C)c1", "Potency": "4.61 µM (active)"},
      {"compound": "COc1ccc(C2=NN(C(=O)c3ccccc3C(=O)O)C(c3ccccc3O)C2)cc1", "note": "(configuration not stated)", "activity change, negative = growth inhibition": 17},
      {"compound": "O=C(NCc1nnnn1-c1ccc(Cl)cc1)c1ccc([N+](=O)[O-])o1", "Potency": "18.4 µM (active)"},
      {"compound": "CSc1cccc(NC(=O)C2CCCN2S(=O)(=O)c2ccc3c(c2)CCC(=O)N3)c1", "note": "(configuration not stated)", "activity change, negative = growth inhibition": -21.6},
      {"compound": "Cc1ccc(NC(=O)CN2CCC(C(N)=O)CC2)cc1[N+](=O)[O-]", "activity change, negative = growth inhibition": -17.2},
      {"compound": "c1ccc(-c2c[nH]c(-c3ccccc3)c2)cc1", "activity change, negative = growth inhibition": 13.2},
      {"compound": "CCN(C(=O)COC(=O)c1sccc1C)c1c(N)n(Cc2ccccc2)c(=O)[nH]c1=O", "activity change, negative = growth inhibition": -1.38},
      {"compound": "Cc1c(Cl)cccc1NC(=O)CCS(=O)(=O)c1ccc2c(c1)oc(=O)n2C", "activity change, negative = growth inhibition": -7.1},
      {"compound": "COc1ccc(-c2nnc(-c3ccc4ccccc4c3)o2)cc1", "activity change, negative = growth inhibition": -22.7},
      {"compound": "COc1ccccc1CCC(=O)NNC(=O)c1ccncc1", "activity change, negative = growth inhibition": 15.3},
      {"compound": "CC(C)(C)NC(=O)NCc1ccco1", "activity change, negative = growth inhibition": -26.1},
      {"compound": "Cn1c(=O)c2c(nc(Oc3ccc(C#N)cc3)n2Cc2ccc(Cl)cc2Cl)n(C)c1=O", "activity change, negative = growth inhibition": -12.4},
      {"compound": "CCCn1cc(S(=O)(=O)c2ccc(C)cc2)c(=O)c2cc(OCC)ccc21", "activity change, negative = growth inhibition": -18.5},
      {"compound": "CC(C)C(=O)NC(NC(=S)NC1CCS(=O)(=O)C1)C(Cl)(Cl)Cl", "note": "(configuration not stated)", "activity change, negative = growth inhibition": -3.75},
      {"compound": "COc1cc(/C=C2\\C(=N)N3N=C(CC(=O)N4CCOCC4)SC3=NC2=O)cc(OC)c1OC", "activity change, negative = growth inhibition": -6.19},
      {"compound": "Oc1cc2c(cc1O)CN(C(=S)NCCc1ccc(Cl)cc1)CCC2", "Potency": "13.3 µM (active) and 7.08 µM (active)"},
      {"compound": "O=C(NCCCN1CCCC1=O)c1cccc(S(=O)(=O)NCc2ccccc2)c1", "activity change, negative = growth inhibition": 5.09},
      {"compound": "CC1CCN(c2ccc(S(=O)(=O)Nc3cc(C(=O)O)cc(C(=O)O)c3)cc2[N+](=O)[O-])CC1", "activity change, negative = growth inhibition": 6.32},
      {"compound": "Cc1ccc(Nc2c(O)nc[nH]c2=O)cc1C", "activity change, negative = growth inhibition": 8.79},
      {"compound": "O=C(NNC(=O)c1cc(-c2ccccc2Cl)nc2ccccc12)c1csc(N2CCOCC2)n1", "activity change, negative = growth inhibition": -20.9},
      {"compound": "COC(=O)c1c(C)oc(C)c1S(=O)(=O)NCc1ccc(Cl)cc1", "activity change, negative = growth inhibition": -20.3},
      {"compound": "Cc1cc(C(C)(C)C)cc(C)c1N", "activity change, negative = growth inhibition": -4.73},
      {"compound": "CSCCC(=O)N1CCCC(CNC(=O)c2ccccc2Cl)C1", "note": "(configuration not stated)", "activity change, negative = growth inhibition": -2.68},
      {"compound": "CCCCn1c(N)c(N(CCOC)C(=O)c2cccc(S(=O)(=O)N(C)c3ccccc3)c2)c(=O)[nH]c1=O", "activity change, negative = growth inhibition": 0.657},
      {"compound": "COc1c(Br)cc2c(C)c(C(=O)N3CCOCC3)oc2c1Br", "Potency": "20.6 µM (active)"},
      {"compound": "Cc1cc(NC(=O)CCS(=O)(=O)c2ccc(F)cc2)no1", "activity change, negative = growth inhibition": -0.0242},
      {"compound": "NS(=O)(=O)c1ccc(NC(=O)/C=C/c2ccccc2Cl)cc1", "activity change, negative = growth inhibition": -4.03},
      {"compound": "CCCCn1c(N)c(N(CC)C(=O)c2ccc(N(C)S(=O)(=O)c3ccc(C)cc3)cc2)c(=O)[nH]c1=O", "activity change, negative = growth inhibition": 3.11},
      {"compound": "COC(=O)Cn1nc(-c2ccccc2)c2cc(Cl)ccc21", "activity change, negative = growth inhibition": -2.26},
      {"compound": "COC(=O)CNC(=O)c1ccccc1[N+](=O)[O-]", "activity change, negative = growth inhibition": 1.96},
      {"compound": "CCOC(=O)N1CCN(C(=O)CNC(=O)Cc2ccc(Cl)cc2)CC1", "activity change, negative = growth inhibition": -8.62},
      {"compound": "OC(COc1ccc(F)cc1Cl)CN1CCc2ccccc2C1", "note": "(configuration not stated)", "Potency": "20.6 µM (active)"},
      {"compound": "CCCCNC(=O)CSc1nc2cc3c(cc2c(=O)n1CCCCCC(=O)NCc1ccc2c(c1)OCO2)OCO3", "activity change, negative = growth inhibition": 9.03},
      {"compound": "CNC(=S)NNC(=O)c1ccc(N(C)C)cc1", "activity change, negative = growth inhibition": 4.25},
      {"compound": "Cn1c(=O)cc(SCC(=O)N2CCCC2)c2cc(Cl)ccc21", "activity change, negative = growth inhibition": -6},
      {"compound": "O=C(Nc1cccc(-c2nc3ccccc3[nH]2)c1)c1ccc(C(=O)Nc2cccc(-c3nc4ccccc4[nH]3)c2)cc1", "Potency": "18.4 µM (active)"},
      {"compound": "OC(COc1cccc2ccccc12)CN1CCN(c2ccccn2)CC1", "note": "(configuration not stated)", "activity change, negative = growth inhibition": -29.9},
      {"compound": "C=CCSc1nnc(NC(=O)c2ccc(NC(C)=O)cc2)s1", "activity change, negative = growth inhibition": -16.9},
      {"compound": "Cc1ccc(Cl)cc1N1CCN(S(=O)(=O)c2cc3[nH]c(=O)c(=O)[nH]c3cc2C)CC1", "activity change, negative = growth inhibition": 3.27},
      {"compound": "COc1ccc2oc(C)c(NC(C)=O)c2c1", "activity change, negative = growth inhibition": 3.05},
      {"compound": "CCCCN1C(=O)c2ccc(C(=O)Nc3ccc(S(=O)(=O)N(C)C)cc3)cc2C1=O", "activity change, negative = growth inhibition": -24.7},
      {"compound": "Cc1ccccc1N1CCN(C(=O)c2cccnc2)CC1", "activity change, negative = growth inhibition": -0.308},
      {"compound": "O=c1c2ccccc2ncn1/N=C/c1ccccc1", "activity change, negative = growth inhibition": -6.74},
      {"compound": "COc1cccc(NC(=O)N2CCC(NC(=O)C(Cc3cccc(C)c3)NC(C)=O)CC2)c1", "note": "(configuration not stated)", "activity change, negative = growth inhibition": -13.8}
    ]}
  ]
}
